The list is not random: actives were taken first. Their share in the collection is about 19%.
IL-1B inflam inh = inhibitors of inflammasome signaling (IL-1 beta secretion); THP-1 LPS/ATP IL-1B secretion, AlphaLISA, 16 h; hits give low values; activity change, % at 57.5 µM; actives 4.7% (n = 360,000); AID 743279; in the data active means activity change below about -50%; inconclusive means mostly about -30% to -49%
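Secreted IL-1B measured by AlphaLISA bead assay after 16 h compound exposure of THP-1 cells; compounds (final up to 57.5 uM) added 1 h before LPS (250 ng/mL) and ATP (1.25 mM) stimulation; lower signal means less secretion.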
TDP1 cell CPT = DT40-hTDP1 cell growth loss with CPT | Potency, µM (doses to about 46.2 µM), for inactives: top-dose activity change, negative = growth inhibition, hits mostly inhibitors | chicken DT40 Tdp1-/-;hTDP1 cells + 20 nM CPT, ATP luminescence, 48 h | AID 686979 | actives 12% (n = 420,000); further: potency means the concentration at half of the fitted maximal effect; nearly all actives have a fitted effect of over 55% in size
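Chicken DT40 Tdp1-/- cells stably complemented with human TDP1 were seeded at 400 cells/well in medium containing 20 nM camptothecin, exposed to pin-transferred compounds, and grown at 37 °C for at least 48 hr. Viability was read as ATP luminescence.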
HT1080 IDH1KD tx = HT-1080 IDH1 knockdown cell toxicity (counter line). HT-1080 IDH1 knockdown viability, ATP luminescence, 48 h. Potency, µM (highest dose often 46.1 µM), for inactives: top-dose activity, negative = toxicity, hits mostly cytotoxic. actives 2% (n = 360,000). AID 686971;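 further: potency means the concentration at half of the fitted maximal effect; 0% = DMSO wells and -100% = cell-free medium wells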
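Knockdown cells (IDH1KD HT-1080) received compounds 2 h after plating at 750 cells/well and were kept 48 h at 37 °C in 5% FBS RPMI. A CellTiter-Glo luminescence read gave % activity for curve fitting.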
HT1080-NT tox = kills 2HG-producing HT-1080-NT fibrosarcoma cells; HT-1080-NT fibrosarcoma viability, CellTiter-Glo ATP luminescence, 48 h; actives 1.6% (n = 360,000); AID 686970; Potency, µM (highest dose often 46.1 µM), for inactives: at the highest dose activity, negative = less viability, actives largely listed as cytotoxic;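 further: NT is the 2HG producing partner of a matched IDH1 knockdown line; potency means the concentration at half of the fitted maximal effect; 0% = DMSO-treated cells and -100% = media-only wells without cells; nearly all actives have a fitted effect of over 55% in size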
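Fibrosarcoma NT cells, 750 per well in 5% FBS RPMI, were exposed to compound for 48 hours. Viability: CellTiter-Glo luminescence.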
TDP1 cell noCPT = qHTS for Inhibitors of human tyrosyl-DNA phosphodiesterase 1 (TDP1): qHTS in cells in absence of CPT; DT40 Tdp1-/- hTDP1 cells, no CPT, ATP luminescence, 48 h; Potency, µM (series often up to 46.2 µM), without a hit: top-dose activity change, negative = growth inhibition, hits mostly inhibitors; actives 15% (n = 420,000); further: potency means the concentration at half of the fitted maximal effect; nearly all actives have a fitted effect of over 55% in size
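Compound effects on proliferation are scored in DT40 Tdp1-/-;hTDP1 cells in the absence of CPT. ATP levels (CellTiter-Glo luminescence) are recorded after a ≥48 hr, 37 °C incubation.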
Numbers without * were called inactive; i = inactive; ? = inconclusive; · = no result given; [ ] = dose if it differs, or a comment. Unless noted, the call rests on the fitted dose curve; in most records, active means well fitted curve in the direction sought with a large enough effect; inconclusive means small, poorly fitted or top-dose-only effect, or another doubt; inactive means no such curve, though single readings can be large; an effect the other way counts as inactive or inconclusive. Unless noted, on the % scale 0 is the no-effect control and ±100 the full control effect.

SMILES	IL-1B inflam inh	TDP1 cell CPT	HT1080 IDH1KD tx	HT1080-NT tox	TDP1 cell noCPT
C[C@H](N)CCP(=O)(O)O	·	-1%	·	·	-19%
CCOc1ccc(/C=C2\SC(=O)N(CCNC(=O)CN3C(=O)NC4(CCCC4)C3=O)C2=O)cc1OC	-7	-22%	-1%	-1%	-25%
COc1cc(C(C)=O)ccc1OCC(=O)Nc1ccc(Cl)c(S(=O)(=O)N2CCOCC2)c1	0	23µM*	-1%	0%	18µM*
COc1ccccc1Cn1c(C(C)C)nc2ccccc21	2	?	-3%	-29%	?
CCc1ccc(CNC(=O)c2ccc(NC(=O)N3CC(C)Sc4ccccc43)cc2)cc1 (stereo unspecified)	·	10µM*	·	·	9.2µM*
O=C1c2cccc3cccc(c23)C(=O)N1CC1CCN(CC(O)COCc2ccc3c(c2)OCO3)CC1 (stereo unspecified)	-81*	?	21µM*	21µM*	?
CCC1=C(c2ccc(C)cc2)S(=O)(=O)N=C1N1CCC(C(=O)NCCc2ccc(Cl)cc2)CC1	·	13µM*	·	·	10µM*
CCOC(=O)CCCCC(=O)c1[nH]c(=O)[nH]c1CSc1nc2ccccc2[nH]1	-91*	2%	6%	?	-7%
O=C(CSc1nc2nn(-c3ccccc3)c(=O)c-2c2n1CCCCC2)Nc1ccccc1[N+](=O)[O-]	4	21µM*	-5%	-13%	?
CN(C)S(=O)(=O)Nc1cccc(NC(=O)CC23CC4CC(CC(C4)C2)C3)c1	-73*	-26%	-27%	-23%	-24%
COc1cc(C)nc(NCc2ccccc2)n1	18	?	-11%	0%	?
CC(C)C[C@H](NC(=O)c1nc[nH]c1C(=O)N[C@@H](CCCCNC(=O)OC(C)(C)C)C(=O)OC(C)(C)C)C(=O)OCc1ccccc1	-19	?	0%	?	?
CCCSc1ncc(Cl)c(C(=O)NCc2ccc(C)cc2)n1	·	-28%	·	·	-27%
OC(COCc1ccc(Cl)cc1)CN1CCN(CC(O)COCc2ccc(Cl)cc2)CC1 (stereo unspecified)	?	18µM*	?	?	15µM*
COc1ccccc1C(=O)NCC(=O)N/N=C/c1cc(Br)ccc1OCc1ccccc1	-78*	?	-4%	-9%	23µM*
COc1cc(/C=C2/N=C(C3CCCCC3)OC2=O)cc(OC)c1OC	-25	-21%	2%	0%	-19%
Cc1onc(-c2c(F)cccc2Cl)c1C(=O)Oc1ccccc1	13	?	2%	-5%	13µM*
Cc1[nH]n(-c2ccc([N+](=O)[O-])cc2)c(=O)c1C=NCCc1ccc(S(N)(=O)=O)cc1	13	?	?	-23%	?
CCOC(=O)CSc1nc2sc3c(c2c(=O)n1-c1ccc(OC)cc1)CCN(C)C3	11	?	-1%	3%	?
O=S(=O)(c1ccc(Br)cc1)c1nc(-c2ccccc2)oc1NCCN1CCOCC1	-61*	?	-1%	-5%	?
COc1ccc(C(C)=O)cc1CC1(C)C(=O)Nc2ccc(OC(F)(F)F)cc21 (stereo unspecified)	2	?	0%	-10%	?
CC(C)(C)c1nnc(N/N=C/c2cc(Br)ccc2O)n(N)c1=O	12	2.6µM*	?	?	2.3µM*
Cc1nc2ccc(NC(=O)c3ccco3)cc2s1	-9	3%	14%	9%	-3%
COc1cccc(N2CCN(C(=O)Cn3cnc4onc(-c5ccc(F)cc5)c4c3=O)CC2)c1	·	23µM*	·	·	21µM*
CC(=O)NC1(C(F)(F)F)C(=O)Nc2c1c(=O)[nH]c(=O)n2CCc1ccccc1 (stereo unspecified)	7	1%	1%	-4%	3%
COc1ccc(/C=C2\COc3ccccc3C2=O)cc1OC	-98*	15µM*	18µM*	12µM*	21µM*

High-throughput results: PubChem BioAssay, National Center for Advancing Translational Sciences (NCATS)
